Screening data deposited in PubChem BioAssay by National Center for Advancing Translational Sciences (NCATS).
Only a selection was taken, and hits are over-represented in it overall.
HT1080 IDH1KD tx: toxicity to HT-1080 IDH1 knockdown cells (counter line); AID 686971; Potency, µM (titrated, usually from 46.1 µM), without a hit: at the highest dose activity, negative = toxicity, most hits filed as cytotoxic; HT-1080 IDH1 knockdown viability, ATP luminescence, 48 h; 2% of 360,000 active;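 further: potency means the concentration at half of the fitted maximal effect; 0% = DMSO wells and -100% = cell-free medium wells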
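Cytotoxicity counter-line: IDH1KD HT-1080, 48 h, CellTiter-Glo. Curves classed by r2, magnitude and activity.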
IL-1B inflam inh: blocks inflammasome-driven IL-1 beta release; THP-1 LPS/ATP IL-1B secretion, AlphaLISA, 16 h; hits give low values; activity change, % at 57.5 µM; 4.7% of 360,000 active; AID 743279; in the data active means activity change below about -50%; inconclusive means mostly about -30% to -49%
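Secreted IL-1B measured by AlphaLISA bead assay after 16 h compound exposure of THP-1 cells; compounds (final up to 57.5 uM) added 1 h before LPS (250 ng/mL) and ATP (1.25 mM) stimulation; lower signal means less secretion.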
DT40 TDP1 CPT: growth inhibition of DT40 Tdp1-/-;hTDP1 cells with camptothecin (screen for TDP1 inhibitors). chicken DT40 Tdp1-/-;hTDP1 cells + 20 nM CPT, ATP luminescence, 48 h. Potency, µM (series often up to 46.2 µM), for inactives: at the highest dose activity change, negative = growth inhibition, most hits filed as inhibitors. 12% of 420,000 active. AID 686979; further: potency means the concentration at half of the fitted maximal effect; nearly all actives have a fitted effect of over 55% in size
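Chicken DT40 Tdp1-/- cells stably complemented with human TDP1 were seeded at 400 cells/well in medium containing 20 nM camptothecin, exposed to pin-transferred compounds, and grown at 37 °C for at least 48 hr. Viability was read as ATP luminescence.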
HT1080NT lethal: kills 2HG-producing HT-1080-NT fibrosarcoma cells. HT-1080-NT fibrosarcoma viability, CellTiter-Glo ATP luminescence, 48 h. Potency, µM (series often up to 46.1 µM), without a hit: at the top dose activity, negative = less viability, actives largely listed as cytotoxic. 1.6% of 360,000 active;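 further: NT is the 2HG producing partner of a matched IDH1 knockdown line; potency means the concentration at half of the fitted maximal effect; 0% = DMSO-treated cells and -100% = media-only wells without cells; nearly all actives have a fitted effect of over 55% in size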
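HT-1080-NT fibrosarcoma cells (2HG-overproducing), 750 cells/well in RPMI with 5% FBS, dosed after 2 h and incubated 48 h at 37C. CellTiter-Glo luminescence normalized to DMSO and no-cell wells; concentration-response curves fitted and classed.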
TDP1 cell noCPT: qHTS for Inhibitors of human tyrosyl-DNA phosphodiesterase 1 (TDP1): qHTS in cells in absence of CPT; 15% of 420,000 active; Potency, µM (top dose mostly 46.2 µM), for the others: at the top dose activity change, negative = growth inhibition, usual class: inhibitors; AID 686978, 2013; DT40 Tdp1-/- hTDP1 cells, no CPT, ATP luminescence, 48 h; further: potency means the concentration at half of the fitted maximal effect; nearly all actives have a fitted effect of over 55% in size
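No-CPT arm: Tdp1-/-;hTDP1 DT40 cells (400/well) plus compounds, incubated ≥48 hr at 37 °C. Readout CellTiter-Glo luminescence.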
ALOX12 inh: inhibitors of human 12S-lipoxygenase ALOX12 | purified 12hLO, xylenol orange hydroperoxide absorbance | Potency, µM (top dose mostly 108 µM), without a hit: at the highest dose activity change, negative = inhibition, usual class: inhibitors | 1.1% of 580,000 active; further: potency means the concentration at half of the fitted maximal effect
Target sequence (P18054 whole entry, looked up): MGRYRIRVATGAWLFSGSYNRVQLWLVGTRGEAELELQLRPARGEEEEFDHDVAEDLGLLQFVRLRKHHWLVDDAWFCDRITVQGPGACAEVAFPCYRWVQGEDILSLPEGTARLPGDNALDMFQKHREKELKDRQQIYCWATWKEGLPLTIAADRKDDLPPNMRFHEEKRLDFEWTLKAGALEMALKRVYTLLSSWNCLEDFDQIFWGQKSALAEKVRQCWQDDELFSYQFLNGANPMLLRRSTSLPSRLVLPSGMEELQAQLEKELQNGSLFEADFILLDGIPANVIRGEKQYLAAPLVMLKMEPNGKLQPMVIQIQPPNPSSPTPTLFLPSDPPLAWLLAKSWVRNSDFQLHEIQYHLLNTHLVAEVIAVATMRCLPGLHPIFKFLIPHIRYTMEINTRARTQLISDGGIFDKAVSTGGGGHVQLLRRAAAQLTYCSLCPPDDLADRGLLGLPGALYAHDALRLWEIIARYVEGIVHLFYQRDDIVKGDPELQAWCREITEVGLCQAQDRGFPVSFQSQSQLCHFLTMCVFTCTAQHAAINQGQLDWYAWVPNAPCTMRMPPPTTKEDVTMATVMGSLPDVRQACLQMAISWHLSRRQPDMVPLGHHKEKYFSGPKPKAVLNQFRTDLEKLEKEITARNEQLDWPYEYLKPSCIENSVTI
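Hydroperoxide product was detected by ferrous iron/xylenol orange as the 573 to 405 nm absorbance ratio. Arachidonic acid at 40 uM (final) was turned over for 30 min at room temperature by 150 nM human 12hLO, pH 7.0 Hepes buffer, after 15 min compound preincubation.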
Starred values were filed as active, the others as inactive; i = inactive; u = inconclusive; x = no result given; ! = a repeat was not active; [ ] = dose if it differs, or a comment. Unless noted, the call rests on the fitted dose curve; in most records, active means well fitted curve in the direction sought with a large enough effect; inconclusive means small, poorly fitted or top-dose-only effect, or another doubt; inactive means no such curve, though single readings can be large; an effect the other way counts as inactive or inconclusive. Unless noted, on the % scale 0 is the no-effect control and ±100 the full control effect.

SMILES	HT1080 IDH1KD tx	IL-1B inflam inh	DT40 TDP1 CPT	HT1080NT lethal	TDP1 cell noCPT	ALOX12 inh
COc1cc(NC(=O)CC(C)n2nc(C)cc2C)cc(OC)c1 (stereo not given)	x	x	-2%	x	-29%	-1%
Cc1onc(-c2ccccc2Cl)c1C(=O)Nc1nnc(-c2ccc(F)cc2)s1	-8%	6	-4%	-3%	-27%	18%
Clc1ccc(-c2cn(-c3ccc(Cl)cc3)c3[n+]2CCCCC3)cc1	-15%	-7	8.2µM*	-28%	7.3µM*	154%
COc1ccc(OC)c(CN2CCN(C(=O)c3cc(S(=O)(=O)Nc4ccccc4OC)ccc3C)CC2)c1	-13%	i	u	-1%	u	2%
Cn1c(=N)n(CC(O)c2cccc3ccccc23)c2ccccc21 (stereo not given)	-9%[9.24 µM]	u	15µM*	23µM*	13µM*	15%
C[C@@]1(O)CCN(Cc2cc(F)c(F)cc2F)C[C@H]1N1CCCC1	x	x	x	x	x	127%
CC(=O)N1CCOc2ccc(S(=O)(=O)NCC3CCC(C(=O)Nc4ccc(C)cn4)CC3)cc21 (stereo not given)	-15%	-8	15µM*	-27%	13µM*	-15%
NC(=O)COC(=O)CNC(=O)c1cc(Cl)cc([N+](=O)[O-])c1	23%	12	22%	24%	18%	23%
CN1CCCCCC(O)c2cc(C(=O)N3CCN(c4ccccc4F)CC3)ccc21 (stereo not given)	x	x	x	x	x	42%
COc1ccc(Cc2nnc(NC(=O)c3ccc(OC)c(OC)c3)s2)cc1	-13%	28	23µM*	-13%	23µM*	4%
CC1=C(C(=O)OC(C)C)C(c2ccc(C)cc2C)N2C(CC(=O)N3CCCC3)=CSC2=N1 (stereo not given)	x	x	x	x	x	2%
CC(C)N[C@@H]1CC[C@@H]1NC(=O)c1ccccc1OC(F)(F)C(F)F	x	x	x	x	x	-23%
Cn1ncc(N2CCCC(CC(=O)NC3CC3)C2)cc1=O (stereo not given)	x	x	x	x	x	-5%
Cc1c(O)ccc2c3c(c(=O)oc12)CCC(C)C3 (stereo not given)	-14%	7	23µM*	-20%	12µM*	0%
COc1ccccc1C(=O)NS(=O)(=O)c1ccc(C)cc1	-2%	6	4%	1%	1%	0%
C=CCn1c(SCC(=O)NCCOC)nnc1-c1cc2c(s1)CCC(CC)C2 (stereo not given)	1%	-19	u	-1%	18µM*	-4%
Cc1ccc(Oc2ccc(NC(=O)Cn3ccsc3=N)cc2)cc1	u	-100*	u	-26%	u	24%
O=C(CSc1ccc2c(c1)OCCCO2)Nc1ccccc1Cc1ccccc1	x	x	x	x	x	-28%
c1cncc(-c2cncnc2NCc2cccs2)c1	x	x	9%	x	-9%	7.9µM*
CCc1nc2ccc(C(=O)NCCc3ccccn3)cn2c1N(C)Cc1nccs1	6%	-11	u	5%	16µM*	6%
Cc1ccc(S(=O)(=O)NCCC(=O)NCCCSc2ccccc2)cc1	-9%	-28	-27%	-1%	-26%	-23%
CCOC(=O)C1CCN(C(=O)c2cnn(-c3ccc(C)cc3)c2-n2cccc2)CC1	x	x	x	x	x	-1%
CC1=C(c2ccc(C(C)C)cc2)S(=O)(=O)N=C1N1CCN(c2ccc(F)cc2)CC1	x	x	21µM*	x	10µM*	u
CCc1nc2ccc(C(=O)Nc3ccc(OC)c(OC)c3)cn2c1N(C)Cc1nccs1	0%	-23	15µM*	5%	u	-10%
CCCCn1c(NCc2ccc(OC)cc2O)nc2ccccc21	-9%	-18	15µM*	-9%	10µM*	u
SMILES	HT1080 IDH1KD tx	IL-1B inflam inh	DT40 TDP1 CPT	HT1080NT lethal	TDP1 cell noCPT	ALOX12 inh
Cc1cccnc1NC(=O)C1CC(=O)N(Cc2ccco2)C1 (stereo not given)	x	x	x	x	x	-4%
CC(=O)Oc1cccc(/C=C2\C=C(c3ccc(C)cc3)OC2=O)c1	4%	-9	18µM*	5%	u	u
O=C(Nc1ccc(Cl)c(-c2nc3ncccc3o2)c1)c1ccco1	x	x	x	x	x	33%
CCC(=O)N1CCC2(CC1)C(OC)CN2c1ccc(C)cc1 (stereo not given)	x	x	x	x	x	-11%
Cc1ccc(SC2=NS(=O)(=O)c3ccccc32)c(C)c1	x	x	1.4µM*	x	1.3µM*	x
O=C(Cn1c(=O)n(-c2ccc(Cl)cc2)c(=O)c2sc3ccccc3c21)NC1CCCC1	x	x	13µM*	x	18µM*	-19%
CCC(=O)Nc1ccc(S(=O)(=O)N2CCOCC2)cc1	6%	23	-8%	8%	-7%	14%
CC(=O)N1N=C(c2ccccc2O)CC1c1cccs1 (stereo not given)	-14%	-65*	u	-18%	6.5µM*	14%
Cc1ccccc1CN1C(=O)c2ccccc2S(=O)c2ccc(C(=O)NCc3ccc(Cl)cc3)cc21 (stereo not given)	x	x	u	x	u	-12%
COc1ccc(S(=O)(=O)N2CCN(C(=O)c3sccc3-c3ccccc3)CC2)cc1	1%	3	15µM*	2%	21µM*	1%
CCOc1ccc(-c2nc(CN(CCO)Cc3csc(-c4ccc(OCC)c(OC)c4)n3)cs2)cc1OC	x	x	x	x	x	1%
Cc1cccc(C)c1Nc1sc(C(=O)c2ccccc2)c(N)c1S(=O)(=O)c1ccccc1	x	x	4.6µM*	x	3.7µM*	-17%
Cc1cc(C(=O)N2CCC2(C)C(=O)Nc2cc(C(C)(C)C)nn2C)nn1C (stereo not given)	30%	-6	0%	16%	-1%	5%
C=CCC[C@H](Cc1ccc(F)cc1)C(=O)OC[C@H](Cc1c[nH]c2ccccc12)NC(=O)[C@H](CC=C)CC(=O)N(CCO)Cc1ccccc1	u	u	u	u	26µM*	-11%
CCCCn1c(=N)n(CC(O)COc2cccc(C)c2)c2ccccc21 (stereo not given)	u	-94*	12µM*	u	13µM*	-13%
Cc1cc(C(=O)CSc2nnc(CCC(N)=O)n2C)c(C)n1C1CC1	-14%	-2	-17%	-2%	-9%	-27%
O=C(Nc1ccc(F)cc1)Nc1nnc(Cc2ccccc2F)s1	-12%	5	16µM*	-16%	13µM*	27%
Cc1ccc(CS(=O)(=O)c2ncc(Cl)c(C(=O)Nc3nnc(C(C)C)s3)n2)cc1	9.2µM*	-101*	5.8µM*!	21µM*	12µM*	-6%
CC1CCN(CCOc2ccc(Cl)c(Cl)c2)CC1	5%	-20	1%	-6%	-8%	u
COc1ccc(N(CC(=O)Nc2ccc(F)c(F)c2)S(=O)(=O)c2c(C)n[nH]c2C)cc1	-13%	0	-6%	-7%	6%	u
